Measured values published in PubChem BioAssay (NCI).
The panel holds about 83,000 compounds, 20% with a hit somewhere; the sample as a whole holds those more often.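 Values shown are percent growth following 48 h exposure of cells in 96-well plates to a single concentration of compound; below 10 was considered active.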 A number with no mark means an inactive call. Activity calls are given as the source filed them.

Each compound was assayed on NCI-H23 lung (assay: NCI-60 one-dose screen, 48 h (100 = growth as untreated, 0 = no growth, -100 = all killed)). Details: 10 µM unless noted.

Structure (SMILES) | growth
CC(C)CCC[C@@H](C)[C@H]1CC[C@H]2[C@@H](Nc3ccc(O)cc3)CCC[C@]12C | 84.2%
O=C(Nc1ccccc1)Nc1cccc(Oc2nnc(Cl)c3ccccc23)c1 | 32.7%
CCCCNC(=O)Oc1ccc2c(=O)c3sc4c(=O)c5ccccc5c(=O)c4c3c(=O)c2c1 | -47.6% (active)
COc1nc(N(C)O)nc(N(C)O)n1 | 43.9%
N=c1sc(Cc2ccc(Cl)cc2)cn1CC(=O)c1ccc(F)cc1 | 82.4%
Cc1ccc(-c2cc(-c3ccccc3C)[nH]c(=O)c2C#N)s1 | 92.4%
O=C1/C(=C\c2c[nH]c3ccccc23)c2ccccc2N1c1c(Cl)cccc1Cl | -80.1% (active)
COc1ccc(C2C(c3nn[nH]n3)=C(N)Oc3c2ccc2ccccc32)cc1 (centres undefined) | 69.1%
CCCCCCCOc1c(OC)cc(C2CC(=O)Nc3c2c(C)nn3-c2nc3ccccc3[nH]2)cc1OC (centres undefined) | -2.79% (active)
Cc1c(C(=O)OC(=NC2CCCCC2)NC2CCCCC2)sc2c1c(=O)nc1c(C#N)n[nH]n12 | 97.3%
C[n+]1cccc(CC(=O)NO)c1 | 102%
c1c[nH]c(CNC2CCCCC2)c1 | 97.7%
N#C/C(=C\c1ccc(Br)cc1)n1nnc2cc(F)c(F)cc21 | 28.5%
CC1(C)CC[C@]2(C(=O)N3CCOCC3)CC[C@]3(C)C(=CC[C@@H]4[C@@]5(C)CC[C@H](OC(=O)c6cccnc6)C(C)(C)[C@@H]5CC[C@]43C)[C@@H]2C1 | 68.9%
